# Source: PubChem
# DT40 TDP1 no CPT = qHTS for Inhibitors of human tyrosyl-DNA phosphodiesterase 1 (TDP1): qHTS in cells in absence of CPT; DT40 Tdp1-/- hTDP1 cells, no CPT, ATP luminescence, 48 h; Potency, µM (titrated, usually from 46.2 µM), without a hit: at the top dose activity change, negative = growth inhibition, actives largely listed as inhibitors; hit rate 15% among 420,000; also: potency is read from the fitted curve at half-maximal effect; nearly all actives have a fitted effect of over 55% in size
#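 A cellular qHTS used chicken DT40 cells lacking endogenous Tdp1 but carrying stably transfected human TDP1. Compounds were applied without camptothecin, and cell growth kinetics were judged by ATP-dependent luminescence after ≥48 hr.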
# DT40 TDP1 CPT = growth inhibition of DT40 Tdp1-/-;hTDP1 cells with camptothecin (screen for TDP1 inhibitors). AID 686979. hit rate 12% among 420,000. chicken DT40 Tdp1-/-;hTDP1 cells + 20 nM CPT, ATP luminescence, 48 h. Potency, µM (titrated, usually from 46.2 µM), for the others: top-dose activity change, negative = growth inhibition, usual class: inhibitors; also: potency is read from the fitted curve at half-maximal effect; nearly all actives have a fitted effect of over 55% in size
#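 Chicken DT40 Tdp1-/- cells stably complemented with human TDP1 were seeded at 400 cells/well in medium containing 20 nM camptothecin, exposed to pin-transferred compounds, and grown at 37 °C for at least 48 hr. Viability was read as ATP luminescence.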
# Giardia killer = Giardia lamblia killing. Giardia lamblia trophozoite viability. activity change, % at 7.66 µM, hits read low. AID 540267. hit rate 0.15% among 340,000; in the data active = activity change below about -80%; inconclusive = between about -30% and that limit;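 also: parasites exposed to compound for two days anaerobically before the ATP read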
#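 ATP-content bioluminescence gauges trophozoite survival. Cells (100/well) receive compound and incubate anaerobically for 48 hrs at 37 deg C; detection reagent follows for 15-30 min at room temperature.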
# ELG1 DNA repair = inhibitors of ELG1-dependent DNA repair in HEK293T cells. HEK293T ELG1-luciferase reporter, luminescence, 16 h; DNA damage induced by 5-fluorouridine. hit rate 2.3% among 330,000. Potency, µM (series often up to 46.1 µM), without a hit: top-dose activity change, negative = inhibition, most hits filed as inhibitors; also: potency is read from the fitted curve at half-maximal effect; nearly all actives have a fitted effect of over 55% in size
#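 Step one: seed 2,000 cells per well. Step two: pin-transfer compound or DMSO alongside 5-fluorouridine. Step three: incubate 16 hr, 37 °C, 5% CO2. Step four: add ONE-Glo, wait 30 min, read luminescence.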
# IL1B secr inh = inhibitors of inflammasome signaling (IL-1 beta secretion) | activity change, % at 57.5 µM | AID 743279 | THP-1 LPS/ATP IL-1B secretion, AlphaLISA, 16 h; stronger effect = lower value | hit rate 4.7% among 360,000; in the data active = activity change below about -50%; inconclusive = mostly about -30% to -49%
#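 THP-1 cells pretreated 1 hr with compounds (up to 57.5 uM final), then stimulated with LPS (250 ng/mL final) plus ATP (1.25 mM final); secreted IL-1B measured by AlphaLISA after 16 hr, decreased signal indicating inhibition.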
# TDP1 block = TDP1 (human) enzyme inhibition. Q9NUW8. Potency, µM (top dose mostly 130 µM), for inactives: at the highest dose activity change, negative = inhibition, actives largely listed as inhibitors. AID 485290. hit rate 0.28% among 350,000. recombinant TDP1, AlphaScreen DNA substrate cleavage; also: potency is read from the fitted curve at half-maximal effect; nearly all actives have a fitted effect of over 40% in size
# Target sequence (Q9NUW8 whole entry, looked up): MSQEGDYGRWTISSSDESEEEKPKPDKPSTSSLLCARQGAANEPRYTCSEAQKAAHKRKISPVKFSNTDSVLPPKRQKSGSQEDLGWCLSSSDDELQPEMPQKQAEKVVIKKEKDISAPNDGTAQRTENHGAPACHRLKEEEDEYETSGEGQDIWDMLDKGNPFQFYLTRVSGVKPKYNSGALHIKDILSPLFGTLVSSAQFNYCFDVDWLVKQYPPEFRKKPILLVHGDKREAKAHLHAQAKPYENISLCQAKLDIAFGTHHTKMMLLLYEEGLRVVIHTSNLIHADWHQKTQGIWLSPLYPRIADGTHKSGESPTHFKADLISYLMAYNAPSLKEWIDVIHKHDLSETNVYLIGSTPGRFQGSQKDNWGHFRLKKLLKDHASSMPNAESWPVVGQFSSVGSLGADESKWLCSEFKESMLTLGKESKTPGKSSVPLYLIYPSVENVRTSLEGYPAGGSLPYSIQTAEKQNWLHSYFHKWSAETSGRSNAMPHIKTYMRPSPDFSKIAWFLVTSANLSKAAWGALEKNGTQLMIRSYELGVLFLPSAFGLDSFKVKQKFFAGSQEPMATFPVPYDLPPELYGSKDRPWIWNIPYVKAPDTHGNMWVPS
#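 Recombinant human Tdp1 (E. coli-expressed, 1 nM final) preincubated with compounds 15 min at room temperature, then 5'-biotin/3'-phosphotyrosine-FITC DNA substrate (15 nM final) added for 5 min. AlphaScreen beads (10 ug/ml final) added 10 min; cleavage lowers signal.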
# The depositor's hits bear a star; ? = inconclusive; · = not tested or not shown; [ ] = another dose, or the depositor's remark. Shown are actives, neighbours in structure and some others; about 19% of the full set was active somewhere. Unless noted, calls follow the shape of the dose curve; as a rule, active = well fitted curve in the direction sought with a large enough effect; inconclusive = small, poorly fitted or top-dose-only effect, or another doubt; inactive = no such curve, though single readings can be large; an effect the other way counts as inactive or inconclusive. % is scaled to controls: 0 for no effect and ±100 for the full control effect.
SMILES,DT40 TDP1 no CPT,DT40 TDP1 CPT,Giardia killer,ELG1 DNA repair,IL1B secr inh,TDP1 block
CCOCCCNC(=S)N1CCCN(c2nc3c(C)c(C)ccc3cc2C#N)CC1,?,?,-11.7,-11.0%,?,8.3%
CCOc1ccccc1C(=O)Nc1cccc2cccnc12,-15.9%,21.6%,-18.4,7.2%,-8.2,·
COc1ccc(NC(=O)C2Cc3c(-c4cccc(NC(C)=O)c4)ccnc3O2)cc1 (stereo unspecified),3.26µM*,3.66µM*,·,·,43.1,·
O=c1c2oc3ccccc3c2[nH]c(=S)n1-c1ccc(F)cc1,-5.2%,1.8%,-17.7,13.2%,11.3,6.9%
COc1ccc(OC)c(C(C)NC(=O)c2ccco2)c1 (stereo unspecified),?,23.1µM*,-19.4,-26.7%,7.3,4.0%
C=CCN(CC=C)Cc1cc(=O)oc2cc(C)cc(C)c12,?,?,·,·,25.5,·
N#C/C(=C\c1ccc(-c2ccccc2C(=O)O)o1)c1nc2ccccc2[nH]1,14.6µM*,?,-2.8,?,?,-1.3%[12.3 µM]
CCOC(=O)c1ccccc1NS(=O)(=O)c1ccc(OCC)cc1,12.6µM*,7.94µM*,10.3,?,8.1,?
CC(C)(C)c1nnc(NC(=O)c2cc(-c3ccccc3)nc3ccccc23)s1,-29.6%,-6.8%,-3.8,-9.5%,-14.6,-3.9%
Cc1ccc(S(=O)(=O)N2CCN(c3ncnc4scc(-c5ccccc5)c34)CC2)cc1,23.1µM*,?,-0.7,?,22.0,0.3%
COc1cccc2c1cc1c(=O)n(CC(=O)N3CCC(C)CC3)nc(C)n12,?,-7.1%,2.6,15.8%,5.6,1.9%
C#CCOCCOCCOCCNc1nc(N2CCN(C(=O)[C@H](CCC(=O)O)n3cc([C@@H](N)CO)nn3)CC2)nc(N2CCN(C(=O)[C@H](CCC(=O)O)n3cc([C@@H](N)CCSC)nn3)CC2)n1,-9.7%,-6.6%,?,?,19.4,2.4%
Cc1cc(F)ccc1-c1cc(C(=O)NCc2ccccc2)[nH]n1,?,25.9µM*,·,·,-23.7,·
COc1ccc2[nH]cc(CCNS(=O)(=O)Cc3ccccc3)c2c1,?,1.9%,-3.5,-18.0%,-10.4,2.6%
COc1ccccc1Oc1ccc(Oc2ccccc2OC)cc1,-27.3%,-14.5%,8.9,-19.2%,-4.7,-5.9%
CCc1ccc(Sc2cc(C(=O)NC(C)CC)c3ccccc3n2)cc1 (stereo unspecified),16.4µM*,16.4µM*,·,·,·,5.2%
O=C(Nc1ccc2c(c1)CCC2)C1CCN(c2c3c(nc4ncnn24)CCC3)CC1,20.6µM*,23.1µM*,-10.2,?,-17.6,-1.9%
Cc1cc(C)c(/C=C/c2onc(C)c2S(=O)(=O)N2CCC(C(=O)NCC(C)c3ccccc3)CC2)c(C)c1 (stereo unspecified),14.6µM*,23.1µM*,·,·,·,0.6%
COc1ccc(C(=O)NCC(c2cccs2)S(=O)(=O)c2ccc(F)c(C)c2)cc1 (stereo unspecified),?,?,·,·,·,-4.7%
O=C(CSc1nc(=O)n(CCN2CCOCC2)c2c1CCC2)Nc1ccc(OC(F)(F)F)cc1,-24.6%,13.2%,-10.9,?,-74.7*,-0.3%
C/C(=N\Nc1ccc([N+](=O)[O-])cc1[N+](=O)[O-])c1ccc(-n2nncc2C(C)(C)C)cc1,13µM*,20.6µM*,-1.6,10.3µM*,-12.0,10.5%
CC(=O)Nc1ccc(C2=NN(c3ccccc3)C(c3ccccc3)C2)cc1 (stereo unspecified),23.1µM*,?,3.2,?,34.8,·
COc1ccc(N(CC(=O)N2CCN(Cc3ccccc3)CC2)S(C)(=O)=O)c(OC)c1,13µM*,?,-0.6,-7.0%,0.0,·
N=C1c2ccccc2CN1NC(=O)c1cccc(S(=O)(=O)N2CCCC2)c1,1.6%,-2.0%,-2.3,-0.1%,7.7,2.7%
CCOc1ccc(NC(=O)c2cccc3c2C(=O)N(Cc2cccnc2)C3)cc1,?,?,-0.7,9.4%,-82.2*,7.2%
SMILES,DT40 TDP1 no CPT,DT40 TDP1 CPT,Giardia killer,ELG1 DNA repair,IL1B secr inh,TDP1 block
CCc1cccc2c(-c3csc(=NC)n3C)c[nH]c12,?,?,-13.4,-1.4%,-72.7*,5.8%
Cc1cccc(C)c1NC(=O)NN(C(=O)c1ccccc1)C(C)(C)C,-10.3%,-26.4%,-15.2,-9.9%,-9.6,1.2%
O=[N+]([O-])c1ccc2nc(-[n+]3c(-c4ccccc4)cc(-c4ccccc4)cc3-c3ccccc3)[nH]c2c1,20.6µM*,23.1µM*,-17.8,23.1µM*,?,10.7%
Cc1ccc(C(=O)Nc2nc(-c3ccccn3)cs2)cc1S(=O)(=O)N1CCOCC1,0.731µM*,1.3µM*,-13.3,-9.9%,171.4,3.9%
CCC(Oc1ccccc1)C(=O)Nc1cc(C(F)(F)F)ccc1N1CCOCC1 (stereo unspecified),-27.3%,-23.6%,-7.2,-3.1%,-17.1,·
CCc1ccc2ncc3c(-c4ccc(F)cc4)nn(CC(=O)NCc4ccccc4)c3c2c1,-4.6%,-4.0%,·,·,·,4.5%
CCN(CC)CCNC(=O)c1cc2c(=O)n(CC)c3ccccc3c2s1,18.4µM*,?,-0.3,?,-55.7*,·
COc1ccc(CCNC(=O)c2cc(C3CC3)nc3c2cnn3C(C)C)cc1,18.4µM*,?,14.7,?,-27.4,-3.2%
COc1ccc(N2CCN(C(=O)c3ccc(-c4nc(COc5ccccc5)c(C)o4)cc3)CC2)cc1,-11.9%,-16.9%,·,·,·,5.6%
C=C(C)C(=O)Nc1cccc(C2=NOC3(C2)C[C@@H](C(N)=O)N(C(=O)CC(c2ccccc2)c2ccccc2)C3)c1 (stereo partly specified),1.9%,?,-10.0,?,-22.1,17.8µM*
COc1cccc(N2C(=NC(=O)C3CCCCC3)SC3CS(=O)(=O)CC32)c1 (stereo unspecified),3.3%,2.1%,8.1,5.5%,-5.2,2.0%
COc1ccccc1CNC(=O)CN1C(=O)COc2ccc(S(=O)(=O)N3CCCCC3)cc21,?,?,14.2,17.6%,-7.7,6.1%
CC1=C(C(=O)OC(C)C)C(C)C(C(=O)OC(C)C)=C(C)N1,?,11.2µM*,4.3,?,?,-3.1%
CCn1cc(Cl)c(C(=O)NNC(=O)CCn2ccc([N+](=O)[O-])n2)n1,3.2%,0.4%,-8.0,-8.5%,-6.8,3.5%
COc1ccc(CCC(=O)Nc2nc3ccccc3[nH]2)cc1OC,1.6%,-1.9%,7.8,-7.5%,4.2,3.0%
COc1ccc(C2CC(c3ccccc3)=NN2C(=O)CN2CCN(Cc3ccccc3)CC2)cc1 (stereo unspecified),25.9µM*,?,-19.3,18.3µM*,-65.9*,5.4%
O=C1c2ccccc2C(=O)N1c1ccccc1,6.7%,0.6%,10.6,·,-19.2,·
COc1cc(/C=N/NC(=S)Nc2cccc(Cl)c2C)ccc1OCC(=O)N1CC(C)OC(C)C1 (stereo unspecified),14.6µM*,14.6µM*,9.1,?,-25.7,5.4%
